Reference: the supplement of paper PMC6555819

Tests used:
Test in all cases: PBM binding z-score (relative to random genomic background probes); higher = stronger binding; sequences stand for … in GC…GCGATTGACAGCGTAGAATGAAGG
[1] = system: FXR:RXRa (NR concentration 270 nM, RXRa partner concentration 90 nM)
How it was run: (§1)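 Probes were double-stranded and carried 34-nt variable regions with direct-repeat seeds, single-nucleotide variants, half-site ablations and random human genomic background sequences, printed on custom Agilent 4×180K protein-binding microarrays. Arrays were incubated 1 h with ligand-free nuclear receptor dimers in PBS pH 7.4, 2% milk, 0.02% Triton X-100, 1 mM DTT, 0.2 mg/mL BSA and 0.4 mg/ml salmon testes DNA. Antibodies against each partner (one per run) detected binding, and scanned fluorescence was regression-normalized. Binding z-scores use the random background probes as reference.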

[2] = system: LXRa:RXRa (NR concentration 270 nM, RXRa partner concentration 90 nM)
How it was run: as §1

[3] = system: LXRa homodimer (NR concentration 270 nM)
How it was run: as §1

[4] = system: LXRb:RXRa (NR concentration 270 nM, RXRa partner concentration 90 nM)
How it was run: as §1

[5] = system: LXRb homodimer (NR concentration 270 nM)
How it was run: as §1

[6] = system: PPARa:RXRa (NR concentration 270 nM, RXRa partner concentration 90 nM)
How it was run: as §1

[7] = system: PPARg:RXRa (NR concentration 180 nM, RXRa partner concentration 90 nM)
How it was run: as §1

[8] = system: PPARg:RXRa 270nM:90nM, anti-RXR (NR concentration 270 nM, RXRa partner concentration 90 nM)
How it was run: as §1

[9] = system: PPARg:RXRa 30nM:10nM, anti-RXR (NR concentration 30 nM, RXRa partner concentration 10 nM)
How it was run: as §1

[10] = system: PPARg:RXRa 90nM:30nM, anti-RXR (NR concentration 90 nM, RXRa partner concentration 30 nM)
How it was run: as §1

[11] = system: PPARg:RXRa DBDmut IVT, anti-RXR (DBD mutation: RXRa K156A/R161A, NR concentration 270 nM, RXRa partner concentration 90 nM)
How it was run: as §1

[12] = system: PPARg:RXRa IVT, anti-PPARg (NR concentration 270 nM, RXRa partner concentration 90 nM)
How it was run: as §1

[13] = system: PPARg DBDmut:RXRa IVT, anti-PPARg (DBD mutation: PPARg1 K132A/R137A, NR concentration 270 nM, RXRa partner concentration 90 nM)
How it was run: as §1

[14] = system: PPARg DBDmut IVT, anti-PPARg (DBD mutation: PPARg1 K132A/R137A, NR concentration 270 nM)
How it was run: as §1

[15] = system: PPARg homodimer (NR concentration 180 nM)
How it was run: as §1

[16] = system: PXR:RXRa (NR concentration 270 nM, RXRa partner concentration 90 nM)
How it was run: as §1

[17] = system: PXR homodimer (NR concentration 270 nM)
How it was run: as §1

[18] = system: RARa:RXR (NR concentration 270 nM, RXRa partner concentration 90 nM)
How it was run: as §1

[19] = system: RARa homodimer (NR concentration 270 nM)
How it was run: as §1

[20] = system: RARb:RXRa (NR concentration 270 nM, RXRa partner concentration 90 nM)
How it was run: as §1

Sequence	PBM binding z-score [1]	PBM binding z-score [2]	PBM binding z-score [3]	PBM binding z-score [4]	PBM binding z-score [5]	PBM binding z-score [6]	PBM binding z-score [7]	PBM binding z-score [8]	PBM binding z-score [9]	PBM binding z-score [10]	PBM binding z-score [11]	PBM binding z-score [12]	PBM binding z-score [13]	PBM binding z-score [14]	PBM binding z-score [15]	PBM binding z-score [16]	PBM binding z-score [17]	PBM binding z-score [18]	PBM binding z-score [19]	PBM binding z-score [20]
CCTGCTGGGTCAATGGTCAGCTAAAGCAGCTCGC	2.08	1.41	-0.526	1.11	-0.873	2.95	3.53	4.63	1.83	3.72	2.51	3.15	-1.4	-0.684	0.557	0.874	-0.552	1.78	-0.395	3.29
TCTGCTAGGTCAACGACGGTCAGCTAATCTGCTA	3.49	4.34	0.203	1.97	0.156	3.28	2.09	2.97	1.76	2.26	3.89	3.94	0.0425	0.346	0.772	2.08	-0.714	2.4	-1.12	4.13
CGGACTAGGTCAGAACAGGACAGTGAAGGATGAT	1.12	0.71	-0.0673	0.176	-0.579	2.36	4.2	3.5	1.01	2.58	6.67	6.53	3.25	1.13	1.57	0.748	0.281	0.846	0.0596	2.68
CAAACTAGGTCACCGGAAGGTCAAAGTACGCATG	6.81	6.23	5.23	5.83	1.75	6.36	9.91	8.16	6.57	7.9	8.79	8.9	4.79	1.89	9.62	6.54	1.85	8.16	4.07	5.38
TTACCAAGGTGATCTGAGGTCGTTGATCCAACTC	1.9	3.07	0.554	1.78	-0.164	1.78	0.169	0.846	0.216	0.651	0.904	1.97	0.232	-0.0515	1.46	5.06	1.41	2.02	0.209	1.55
TCTAGTTGGTCACGGAGGTAACACACGACGGGTA	0.499	0.13	-0.316	0.404	0.515	1.02	1.34	1.92	3.23	2.25	2.14	2.58	0.811	0.805	0.896	0.407	0.258	0.834	0.81	1.8
CCGACTGGGCCATCAGGTCATTGATATCAACGTT	1.52	1.05	0.75	1.38	-0.6	2.19	1.69	2.75	0.458	1.85	3.07	3.51	-1.33	-0.437	0.811	1.47	0.46	1.85	-0.257	2.04
TCTTGTAGATCAAAGTTTAAGAAAGCCGAAGCCT	0.983	1.1	0.0318	0.659	0.169	2.46	4.04	5.01	5.17	5.73	2.31	1.66	0.921	0.574	0.293	0.685	0.403	0.864	0.333	0.69
CGTCCAAGGCCATAGGAGGTCAGTGAAGACAGAT	2.46	3.14	0.814	1.69	-0.756	2.21	0.688	0.571	-0.185	0.133	0.496	1.69	-0.275	-0.658	0.925	3.03	1.16	2	-0.0451	2.9
CAAACTAGGTCAAGAGGTCAGAGTCCGCTTCCCG	5.85	5.23	3.2	4.21	0.8	6.08	9.79	7.9	6.89	8.32	8.57	8.53	2.77	1.17	6.51	5.04	0.812	6.67	3.26	5.15
ATCTCTAGGTAACAAGTTCAGTAAAAGAGAGGAC	0.872	1.08	1.01	0.953	1.1	1.81	1.76	2.11	0.675	1.82	3.06	3.22	1.24	1.1	1.34	1.67	1.66	1.57	1.54	1.78
TAGGCTAGGTCATTGGGCCAGTATAGTACGCATC	4	2.77	0.321	1.87	0.37	3.73	3.73	3.76	0.966	2.24	2.74	3.99	0.305	0.421	1.41	1.32	-0.0794	1.9	0.178	3.79
TGAATGAGGTTAAAGATCAAGGAACGTGGCGTCG	3.35	2.61	-0.438	1.96	0.0283	4.79	6.53	6.53	5.25	6.93	1.88	3.3	0.538	0.468	0.301	2.23	-0.137	3.64	0.0967	2.11
TAGCCTAGGTCATGGGCCAGTATTCCACGCGAAC	4.39	3.5	0.0514	2.3	-0.499	4.12	3.67	3.49	1.17	2.47	1.55	3.11	0.483	-0.959	1.79	1.75	-0.956	2.95	-0.638	3.78
TCATAAAGGTAAATGCTAGGTGAAAGTCCGATCT	1.41	1.31	0.158	0.935	-0.29	1.55	0.57	2.52	4.21	3.45	3.32	1.59	0.692	0.518	1.01	0.647	0.218	1.36	0.932	1.04
